Compound activity deposited in PubChem by Broad Institute.
In the library only some 2.1% were active in any assay of this set; here they are far more common.
PfHsp90 yeast 2: growth inhibition of yeast expressing Plasmodium Hsp90; inhibition, % at 9.4 µM; AID 504621; S. cerevisiae expressing PfHsp90, BacTiter-Glo ATP, 48 h; yeast lacking PDR1 and PDR3 efflux regulators; hit rate 0.32% among 310,000;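 active = every replicate shows inhibition above about 80%, whatever the replicate mean, limit read from the data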;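 note: 0% = DMSO neutral controls and 100% = 20 µM radicicol positive controls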
ARNT TACC3 PPI: disrupts binding between human ARNT and TACC3; Q9Y6A5; AlphaScreen His-ARNT PAS-B/GST-TACC3 binding, luminescence; TACC3 fragment carries E629A point mutation; inhibition, % at 9.99 µM; hit rate 0.66% among 390,000;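 active = mean inhibition of replicates at least 50% and at least half of replicates each reaching 50%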;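 note: 0% = complete ARNT plus TACC3 wells and 100% = ARNT alone without TACC3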
NSD2 HMT inh: inhibitors of human histone methyltransferase NSD2; O96028; hit rate 0.54% among 310,000; inhibition, % at 12.5 µM; NSD2 peptide methylation, AlphaScreen, 120 min; AID 743445; in the data active = inhibition above about 50%
SIRT5 block: blocks human SIRT5 desuccinylation of peptide; Purified SirT5, succinyl-peptide AMC, trypsin-coupled fluorescence; inhibition, % at 15 µM; hit rate 1.1% among 330,000; in the data active = inhibition above about 15%
Target sequence (Q9NXA8 whole entry, looked up): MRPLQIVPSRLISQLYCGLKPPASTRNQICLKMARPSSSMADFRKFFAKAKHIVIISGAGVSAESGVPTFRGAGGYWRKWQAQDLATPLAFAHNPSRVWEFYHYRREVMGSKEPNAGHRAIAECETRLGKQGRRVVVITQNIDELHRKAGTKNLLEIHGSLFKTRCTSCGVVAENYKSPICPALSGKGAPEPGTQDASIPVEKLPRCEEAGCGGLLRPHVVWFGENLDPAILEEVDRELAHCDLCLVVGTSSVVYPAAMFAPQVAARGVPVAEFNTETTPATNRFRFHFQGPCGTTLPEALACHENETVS
CASP6 VEID inh: inhibitors of human caspase-6; P55212; purified caspase-6, Z-VEID-R110 cleavage fluorescence; inhibition, % at 12.5 µM; hit rate 0.53% among 350,000;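 active = mean inhibition across replicates at least about 35%, with every replicate also reaching that limit, limit read from the data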;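 note: 0% = median of neutral control wells and 100% = no fluorescence left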
Target sequence (P55212 24-179 limits assumed): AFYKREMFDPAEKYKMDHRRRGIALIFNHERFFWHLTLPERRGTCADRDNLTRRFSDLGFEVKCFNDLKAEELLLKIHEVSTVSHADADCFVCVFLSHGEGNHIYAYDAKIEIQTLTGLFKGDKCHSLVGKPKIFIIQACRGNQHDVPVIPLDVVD
Target sequence (P55212 194-293 limits assumed): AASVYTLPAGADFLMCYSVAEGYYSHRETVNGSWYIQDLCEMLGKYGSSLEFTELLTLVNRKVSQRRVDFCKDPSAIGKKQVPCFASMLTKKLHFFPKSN
Numbers without * were called inactive; nt = no result given.

SMILES	PfHsp90 yeast 2	ARNT TACC3 PPI	NSD2 HMT inh	SIRT5 block	CASP6 VEID inh
CCOC(=O)N1CCN(C(=O)CSc2ccc3nnc(-c4ccncc4)n3n2)CC1	nt	8	14	0	9
O=C(Nc1cc(F)ccc1F)N1CCCCN2[C@H](C1)[C@H](c1ccc(-c3ccccc3)cc1)[C@@H]2CO	nt	4	nt	3	0
CCCCN(Cc1cccs1)S(=O)(=O)c1ccc(-c2ccc(=O)[nH]n2)s1	0	-2	2	0	2
COc1ccc(S(=O)(=O)Nc2ccc3c(c2)C(=O)N([C@@H](C)CO)C[C@@H](C)[C@H](CN(C)Cc2ccc(Oc4ccccc4)cc2)O3)cc1	nt	19	nt	25*	1
COc1ccccc1S(=O)(=O)N(C)C[C@@H]1OCc2ccccc2-c2c(n(C)c3ccccc23)C(=O)N([C@@H](C)CO)C[C@@H]1C	nt	13	nt	6	0
COc1ccc(S(=O)(=O)NC2CC3CCC2C3)cc1Br (centres undefined)	114*	-3	-3	1	7
C[C@@H]1CN([C@@H](C)CO)S(=O)(=O)c2ccc(C3=CCCCC3)cc2O[C@H]1CN(C)S(=O)(=O)c1ccc(F)cc1	nt	3	nt	26*	-1
COc1ccc(S(=O)(=O)Nc2ccc3c(c2)CC(=O)N([C@@H](C)CO)C[C@H](C)[C@@H](CN(C)Cc2ccc(C(F)(F)F)cc2)O3)cc1	nt	-2	nt	16*	0
O=C(N/N=C/c1c[nH]c2ccccc12)c1sc2ccccc2c1Cl	nt	42	-1	nt	nt
O=C(O)C1CSC(c2ccncc2)N1 (centres undefined)	nt	6	nt	nt	nt
C[C@@H](NC(=O)C[C@@H]1C[C@@H]2c3cc(NC(=O)Nc4ccccc4F)ccc3O[C@@H]2[C@@H](CO)O1)c1ccccc1	nt	-13	nt	1	0
CNCCC(Oc1ccccc1OC)c1ccccc1 (centres undefined)	-8	-3	nt	22*	nt
CCCC(=O)Nc1ccc2c(c1)C(=O)N(C)C[C@@H](OC)[C@@H](C)CN(CCc1ccccc1)[C@H](C)CO2	nt	-1	nt	-1	-1
Oc1ccccc1C=NNC(=S)NC1CC2C=CC1C2 (centres undefined)	nt	nt	2	nt	-3
COc1ccc(Nc2nc(OC)nc(N3CCOCC3)n2)cc1	-19	-3	nt	-3	3
CCC(=O)N1CC2(C1)CN(C(=O)Nc1ccccc1F)[C@H](CO)c1[nH]c3cc(OC)ccc3c12	nt	nt	nt	-2	6
COc1ccccc1C(=O)NCCC(=O)Nc1ccncc1	nt	1	-2	-1	-5
O=C(Nc1ccc(-c2ccccc2)cc1)[C@H]1[C@H](CO)[C@H]2Cn3c(cccc3=O)[C@H]2N1CC1CCCCC1	nt	nt	nt	102*	nt
O=C(C[C@H]1C[C@H]2c3cc(NC(=O)Nc4ccccc4F)ccc3O[C@H]2[C@@H](CO)O1)NCc1cc(F)ccc1F	nt	-12	nt	-3	2
CN(C)CC(=O)N[C@@H]1CC[C@@H](CCNC(=O)Nc2ccc(C(F)(F)F)cc2)O[C@@H]1CO	nt	0	nt	17*	1
C[C@@]12C(=O)Nc3ccc(Cl)cc3C(=O)N1[C@H]1c3ccccc3OC[C@@H]1[C@@H]2c1ccccc1	107*	32	nt	nt	nt
C[C@H]1CN([C@@H](C)CO)C(=O)c2ccccc2-c2ccccc2CO[C@H]1CN(C)Cc1ccccc1C(F)(F)F	nt	nt	nt	17*	-2
Cc1occc1C(=O)NCc1ccco1	-10	0	11	-2	41*
Cc1ccc(NC2C(=O)NC(=O)NC2=O)cc1	-1	41*	nt	-1	16
Cn1c2ccccc2c2nnc(SCC(=O)Nc3cccc(C(=O)O)c3)nc21	-16	47*	2	-3	-1
SMILES	PfHsp90 yeast 2	ARNT TACC3 PPI	NSD2 HMT inh	SIRT5 block	CASP6 VEID inh
Cn1cnc2nc(Cl)nc(Cl)c21	-14	-18	nt	4	0
CCOC(=O)c1cc([N+](=O)[O-])cc([N+](=O)[O-])c1Sc1ncnc2nc[nH]c12	107*	6	10	0	16
Cc1ccc(S(=O)(=O)Nc2ccc3c(c2)C(=O)N([C@@H](C)CO)C[C@H](C)[C@@H](CN(C)Cc2ccc(C(F)(F)F)cc2)OCCCC[C@@H](C)O3)cc1	nt	10	nt	17*	-1
CCCCNc1nc(=S)[nH]c2cc(OC)c(OC)cc12	-19	60*	4	nt	nt
CC(=O)N1CCN(c2ccccc2NC(=O)c2ccc(Br)o2)CC1	40	17	1	27*	9
Cc1ccc([N+](=O)[O-])cc1S(=O)(=O)Nc1ccc(C(=O)N2CCN(C(=O)c3ccco3)CC2)cc1	8	10	0	2	54*
CC(C)NC(=O)N[C@H]1CC[C@H](CC(=O)NC2Cc3ccccc3C2)O[C@@H]1CO	nt	1	nt	3	-3
C[C@@H]1CN([C@@H](C)CO)C(=O)Cc2cc(NC(=O)Nc3cccc4ccccc34)ccc2O[C@H]1CN(C)C	nt	2	nt	5	-1
COc1ccccc1CN1[C@H](CO)[C@H](c2ccccc2)C12CN(C(C)=O)C2	nt	nt	nt	17*	1
O=[N+]([O-])c1cc2no[n+]([O-])c2cc1N1CCCCC1	105*	9	24	2	29
COc1ccc(S(=O)(=O)Nc2cccc3c2O[C@H](CN(C)C(=O)NC(C)C)[C@@H](C)CN([C@@H](C)CO)C3=O)cc1	nt	-7	nt	-1	2
O=C(OCc1cnc(Cl)s1)c1c(F)cccc1F	6	-9	-1	-4	-3
N#C/C(=C\c1cccc([N+](=O)[O-])c1)C(=O)NCc1ccc(Cl)cc1	105*	-3	-2	-2	1
COc1ccccc1S(=O)(=O)N(C)C[C@@H]1Oc2cc(C#CCC(C)C)ccc2S(=O)(=O)N([C@@H](C)CO)C[C@@H]1C	nt	-3	nt	28*	-2
COc1cccc(S(=O)(=O)N(C)C[C@H]2Oc3cc(C4=CCCC4)ccc3S(=O)(=O)N([C@@H](C)CO)C[C@H]2C)c1	nt	11	nt	21*	3
CNC[C@@H]1OCCCC[C@@H](C)Oc2ccc(NC(=O)CCC(F)(F)F)cc2C(=O)N([C@@H](C)CO)C[C@H]1C	nt	-6	nt	-2	1
COC(=O)c1cn(C)c2ccc(S(=O)(=O)N(C)C3CCCCC3)cc2c1=O	nt	nt	-3	-1	2
O=C(O)/C(=C\c1ccccc1Cl)c1ccc(S(=O)(=O)N2CCCCC2)s1	3	nt	26	-2	28
CN(C)C(=O)C[C@@H]1CC[C@@H]2[C@H](COC[C@H](O)CN2CC2CC2)O1	nt	-6	nt	-1	-7
CC(=O)OCCNc1cc(N2CCN(C)CC2)c2noc3c2c1C(=O)c1ccccc1-3	16	49*	nt	-2	-8
COC(=O)[C@@H]1[C@@H](CO)[C@@H]2Cn3c(ccc(-c4ccccc4F)c3=O)[C@@H]2N1C(=O)c1ccccn1	nt	-14	nt	1	-3
O=C(N=C1SC2CS(=O)(=O)CC2N1c1ccc(F)cc1F)C1CC1 (centres undefined)	-22	8	1	17*	2
